The subject of one test is MCC-13. The test is described as follows: qHTS assay to identify novel small-molecules to repurpose for Merkel cell carcinoma treatment (AID 1296009). Note: nearly all actives have a fitted effect of over 60% in size. The conditions noted are these: MCC and control cell lines, CellTiter-Glo viability, 72 h; series mostly up to 46 µM. The gist of the method: (§1)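 Viability readout: ATP luminescence (CellTiter-Glo) after 72 hr drug exposure at 37 degree celsius. Dose-response format was 8 points for NPC and 11 points for MIPE; data normalized to in-plate controls.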

Another test has as its system MKL-1. The description is as above. The conditions noted are these: MCC and control cell lines, CellTiter-Glo viability, 72 h; series mostly up to 46 µM. The gist of the method: as §1
In general terms: In ATP-based viability assays light output follows the ATP content of the culture.

The subject of a further test is MKL-2. The description is as above. The conditions noted are these: MCC and control cell lines, CellTiter-Glo viability, 72 h; series mostly up to 46 µM. In short, it runs like this: as §1
A further test relates to C33A. Description: Primary qHTS to identify gynecologic anti-cancer compounds using libraries of approved drugs and bioactive compounds (AID 1345084). Note: nearly all actives have a fitted effect of over 55% in size. The conditions noted are these: Gynecologic cancer cell panel viability, ATPlite luminescence, 48 h; series mostly up to 57.5 µM. The gist of the method: (§2)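 Cells, 1,000 per well, plated 16 h, then exposed 48 h at 37 C to compounds. Viability by ATPlite luminescence after 15 min at room temperature.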
A general note: In qHTS, concentration-response curves come from the screen itself.

The next test concerns CAOV3. The test is described as above. Particulars: Gynecologic cancer cell panel viability, ATPlite luminescence, 48 h; series mostly up to 57.5 µM. The gist of the method:
as §2

The test system of the next test is CASKI. The description is as above. The conditions noted are these: Gynecologic cancer cell panel viability, ATPlite luminescence, 48 h; series mostly up to 57.5 µM. The gist of the method: as §2
Another test relates to Es-2. The description is as above. The conditions noted are these: Gynecologic cancer cell panel viability, ATPlite luminescence, 48 h; series mostly up to 57.5 µM. The gist of the method: as §2
Another test concerns HeLa. The test is described as above. Particulars: Gynecologic cancer cell panel viability, ATPlite luminescence, 48 h; series mostly up to 57.5 µM. The gist of the method: as §2
The test system of the next test is Hek293T. Described as above. The conditions noted are these: Gynecologic cancer cell panel viability, ATPlite luminescence, 48 h, control line for the selectivity index; series mostly up to 57.5 µM. In short, it runs like this:
as §2

The next test deals with JEG-3. Described as above. The conditions noted are these: Gynecologic cancer cell panel viability, ATPlite luminescence, 48 h; series mostly up to 57.5 µM. The gist of the method: as §2
Another test concerns OV90. The test is described as above. The conditions noted are these: Gynecologic cancer cell panel viability, ATPlite luminescence, 48 h; series mostly up to 57.5 µM. The gist of the method: as §2
The subject of the next test is PA-1. The description is as above. Particulars: Gynecologic cancer cell panel viability, ATPlite luminescence, 48 h; series mostly up to 57.5 µM. In short, it runs like this:
as §2

In the next test the test system is MCC-26. Description: qHTS assay to identify novel small-molecules to repurpose for Merkel cell carcinoma treatment (AID 1296009). Note: nearly all actives have a fitted effect of over 60% in size. Particulars: MCC and control cell lines, CellTiter-Glo viability, 72 h; series mostly up to 46 µM. The gist of the method:
as §1

In another test the test system is NIH3T3. Description: Cytotoxic Profiling of Annotated Libraries Using Quantitative High-Throughput Screening (AID 1296008). Note: nearly all actives have a fitted effect of over 60% in size. Particulars: Five cell lines viability, CellTiter-Glo ATP luminescence, 48-72 h; max response: active compounds read low. The gist of the method: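 Compounds were pin-transferred onto cells and incubated 48 or 72 hr at 37 degree Celsius, 95% humidity. CellTiter-Glo was added, plates sat 10 min at room temperature, then ATP-coupled luminescence was imaged as the viability read-out.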

The next test concerns UISO. The test is described as follows: qHTS assay to identify novel small-molecules to repurpose for Merkel cell carcinoma treatment (AID 1296009). Note: nearly all actives have a fitted effect of over 60% in size. Particulars: MCC and control cell lines, CellTiter-Glo viability, 72 h; series mostly up to 46 µM. In short, it runs like this: as §1
A further test relates to WaGa. The description is as above. Particulars: MCC and control cell lines, CellTiter-Glo viability, 72 h; series mostly up to 46 µM. In short, it runs like this: as §1
The test system of another test is SKOV3. The test is described as follows: Primary qHTS to identify gynecologic anti-cancer compounds using libraries of approved drugs and bioactive compounds (AID 1345084). Note: nearly all actives have a fitted effect of over 55% in size. Particulars: Gynecologic cancer cell panel viability, ATPlite luminescence, 48 h; series mostly up to 57.5 µM. The gist of the method: as §2
For another test, the system named is HACAT. The test is described as follows: qHTS assay to identify novel small-molecules to repurpose for Merkel cell carcinoma treatment (AID 1296009). Note: nearly all actives have a fitted effect of over 60% in size. The conditions noted are these: MCC and control cell lines, CellTiter-Glo viability, 72 h; at 44.8 µM (top of the series) unless noted. In short, it runs like this: as §1

Where “and” joins values, the source holds several entries; their conditions need not be identical. Equal values may be shown once. Results filed as inconclusive are left out. Unmarked numbers belong to inactive results. Calls of active or inactive are those of the source. Calls come from the whole dose curve; as a rule, active = well fitted curve in the direction sought with a large enough effect; inconclusive = small, poorly fitted or top-dose-only effect, or another doubt; inactive = no such curve, though single readings can be large; an effect the other way counts as inactive or inconclusive.
Potency is the fitted concentration of half-maximal effect.

`CCc1cncnc1N1CCN(Cc2nc3ccc(C(F)(F)F)cc3[nH]2)CC1`: the Potency entry with MCC-13, in the test on MKL-1, in the test with MKL-2, in the test on C33A, in the test on CAOV3 and in the test on CASKI was “inactive” each time. In addition, the Potency result in the test on Es-2, in the test on HeLa, in the test on Hek293T, with JEG-3, in the test with OV90 and in the test with PA-1 was “inactive” throughout.
As for `O=c1ncn2nc(Sc3ccc(F)cc3F)ccc2c1-c1c(Cl)cccc1Cl`, the Potency result in the test with MCC-13, in the test with MCC-26, in the test with MKL-1 and in the test with MKL-2 was “inactive” in each case.
As to `COc1cc2nccc(Oc3ccc(NC(=O)NC4CC4)c(Cl)c3)c2cc1C(N)=O`, the Potency is 14.8 µM (active) and 4.11 µM (active) in the test on NIH3T3; 2.64 µM (active) in the test with MKL-1; 9.35 µM (active) in the test on MKL-2; 18.7 µM (active) in the test with UISO; 1.48 µM (active) with WaGa. In addition, the Potency entry in the test on C33A, in the test with CASKI, in the test on Es-2, in the test on HeLa, in the test on Hek293T and with JEG-3 was “inactive” in each case. The Potency result in the test with OV90, in the test on PA-1 and in the test on SKOV3 was “inactive” each time.
Regarding `Oc1ccc(C2CNCCc3c2cc(O)c(O)c3Cl)cc1` (centres undefined), the Potency entry in the test with C33A, with CASKI, in the test on Es-2, in the test with HeLa, with Hek293T and in the test on JEG-3 was “inactive” each time. In addition, the Potency entry in the test on OV90, in the test with PA-1 and in the test on SKOV3 was “inactive” throughout.
In the case of `COc1ccc(-c2ccc3c(N4CCOCC4)nc(N4C[C@@H](C)O[C@@H](C)C4)nc3n2)cc1CO`, the Potency with NIH3T3 is 3.72 µM (active). In addition, the Potency entry with MKL-1 was “inactive”.
`O=C(Nc1cccnc1)N1CCC(Cc2cccc(Oc3ccc(C(F)(F)F)cn3)c2)CC1`: the Potency entry in the test with MCC-26, in the test with CAOV3, in the test with HeLa and in the test on PA-1 was “inactive” each time. Moreover, the Potency in the test on MKL-2 and in the test with UISO was 16.6 µM (active) each time.
Regarding `Cn1c(=O)c(F)c(Nc2ccc(I)cc2F)c2c(=O)n(C[C@@H](O)CO)cnc21`, the Potency result in the test with MCC-26, with MKL-1, with UISO and with WaGa was “inactive” in each case.
For `N#CC[C@H](C1CCCC1)n1cc(-c2ncnc3[nH]ccc23)cn1`, the result in the test on HACAT was inactive. For the same compound, the Potency result with MCC-13, in the test with MCC-26, in the test on MKL-1, in the test on MKL-2, with WaGa and with C33A was “inactive” throughout. Further, the Potency entry in the test with CAOV3, in the test with CASKI, in the test with HeLa, with Hek293T, in the test on JEG-3 and in the test with OV90 was “inactive” throughout. Further, the Potency result in the test on PA-1 is “inactive”.
As for `Cc1cc2c(F)c(Oc3ncnn4cc(OC[C@@H](C)O)c(C)c34)ccc2[nH]1`, the Potency entry in the test on MCC-13, in the test with MCC-26 and in the test with MKL-1 was “inactive” in each case.
In the case of `NC[C@H](O)c1ccc(O)c(O)c1`, the Potency entry in the test on C33A, with CAOV3, with CASKI, in the test with Es-2, in the test on HeLa and in the test on Hek293T was “inactive” throughout. The Potency entry with JEG-3, in the test on OV90, with PA-1 and in the test with SKOV3 was “inactive” each time.
In the case of `CCOc1cc(N2CCC(O)CC2)ccc1Nc1ncc2c(n1)N(C)c1ccccc1C(=O)N2C`, the Potency is 3.32 µM (active) in the test on MKL-1, 2.64 µM (active) in the test on MKL-2, 11.8 µM (active) in the test on UISO and 3.72 µM (active) in the test on WaGa.
With `CCn1c(-c2nonc2N)nc2cnc(Oc3cccc(NC(=O)c4ccc(OCCN5CCOCC5)cc4)c3)cc21`, the Potency with NIH3T3 is 14.8 µM (active). For the same compound, the Potency result in the test on MKL-2 was “inactive”.
Consider `COc1ccc(COc2cc3oc(=O)c4cc(C(C)O)ccc4c3cc2OC)cc1` (centres undefined), for which the call in the test on HACAT was inactive. In addition, the Potency entry in the test with MCC-13, in the test on MCC-26, in the test with MKL-1, in the test on MKL-2 and in the test with UISO was “inactive” in each case.
As for `COCCNCCCn1c(C(=O)CF)c(-c2ccc(C)cc2)c2c(N)ncnc21`, the Potency result in the test on MCC-13, in the test on MCC-26, in the test on MKL-1, with MKL-2, in the test on UISO and with WaGa was “inactive” each time.
Turning to `CCCS(=O)(=O)Nc1ccc(F)c(C(=O)c2c[nH]c3ncc(-c4ccc(Cl)cc4)cc23)c1F`, the Potency entry in the test on MCC-13, with MKL-1, with MKL-2, in the test on UISO, in the test with WaGa and in the test on C33A was “inactive” throughout. Besides, the Potency result with CASKI, in the test with HeLa, in the test on Hek293T, in the test with JEG-3, in the test on OV90 and in the test with SKOV3 was “inactive” each time. In addition, the Potency in the test on PA-1 is 10 µM (active).

The record behind these values is PubChem BioAssay (NCATS).
